Source: PubChem (several laboratories)
TIM10 inh: TIM10 yeast growth inhibition; inhibition, % at 10 µM; 330,000 tested, 1.4% active; S. cerevisiae TIM10 strain growth, BacTiter-Glo luminescence, 24 h; AID 463195;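 active = inhibition of 40% or more at the single tested concentration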;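 note: wild-type TIM10 isogenic control strain grown at permissive 25 °C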
PfHsp90 yeast 2: growth inhibition of yeast expressing Plasmodium Hsp90. S. cerevisiae expressing PfHsp90, BacTiter-Glo ATP, 48 h; yeast lacking PDR1 and PDR3 efflux regulators. inhibition, % at 9.4 µM. 310,000 tested, 0.32% active. AID 504621;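 active = every replicate shows inhibition above about 80%, whatever the replicate mean, limit read from the data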
tim23-1 inh: growth inhibitors of tim23-1 mutant yeast; inhibition, % at 20 µM; S. cerevisiae tim23-1 growth, BacTiter-Glo luminescence, 24 h; AID 463212; 330,000 tested, 1.3% active;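 active = growth inhibition of the mutant yeast at or above 50%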;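 note: temperature-sensitive mutant grown at 25 °C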
B2AR ag: agonists of human beta-2 adrenergic receptor inducing internalization. Am2.2-beta2AR cells, FAP receptor internalization, flow cytometry. response, % (concentration not given with the values). 340,000 tested, 0.43% active;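 active = response above a set limit, near 3 SD of response in nonfluorescent compounds, cut at about 42% in these data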
Target sequence (P07550 whole entry, looked up): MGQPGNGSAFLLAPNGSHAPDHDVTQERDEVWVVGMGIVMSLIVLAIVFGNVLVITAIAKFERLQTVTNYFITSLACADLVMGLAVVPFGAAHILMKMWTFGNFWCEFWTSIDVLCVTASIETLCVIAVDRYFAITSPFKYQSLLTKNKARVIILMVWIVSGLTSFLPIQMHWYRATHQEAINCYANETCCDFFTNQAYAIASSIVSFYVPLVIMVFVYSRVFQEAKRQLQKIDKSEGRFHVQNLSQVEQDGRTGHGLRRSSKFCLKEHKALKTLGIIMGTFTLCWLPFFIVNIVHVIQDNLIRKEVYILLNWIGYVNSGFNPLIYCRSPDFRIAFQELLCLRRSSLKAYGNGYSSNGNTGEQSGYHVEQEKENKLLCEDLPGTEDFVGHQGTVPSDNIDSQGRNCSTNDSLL
tim10-1 inh: tim10-1 yeast growth inhibition | S. cerevisiae tim10-1 ts strain growth, BacTiter-Glo, 24 h | inhibition, % at 20 µM | 330,000 tested, 2.2% active | AID 463190;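 active = inhibition of at least 40%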;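 note: mutant grown at 25 °C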
A number is an active result; 0 = inactive; - = no result shown; ! = a repeat was not active. Only some compounds are listed: those with a hit (about 3.8% of all), similar ones and a draw of the others.

SMILES	TIM10 inh	PfHsp90 yeast 2	tim23-1 inh	B2AR ag	tim10-1 inh
O=C1C=CC(=O)N1c1ccc2ccccc2c1	-	116	-	0	-
Cc1cccc(CS(=O)(=O)Cc2ccc(C(=O)NC3CCCCCC3)o2)c1	0	0	0	0	0
Cc1ccc(C(=O)c2c(C)oc3c2C(=O)C(=O)c2ccccc2-3)cc1	0	-	0	47	0
OCCCNc1c2ccccc2nc2ccccc12	0	0	0	0	0
CN(C)c1ccc(/C=C/c2ccc3c4ccccc4ccc3[n+]2-c2ccccc2)cc1	-	-	-	0	-
COc1ccc(CC(=O)N/N=C/c2ccc(C)s2)cc1	0	0	0	0	0
Cc1c(C(=O)O)oc2c1ccc1ccccc12	0	0	0	0	0
CCOc1ccccc1/C=C/c1onc(C)c1S(=O)(=O)N1CCC(C(=O)NC(C)C)CC1	0	0	0	0	0
OC1Cc2ccccc2C1Nc1cccc(C(F)(F)F)c1 (stereo not given)	-	0	-	0	-
CCOc1ccc(S(=O)(=O)NCc2cccs2)cc1	0	0	0	0	0
COCCN(C(=O)c1ccc2c(c1)S(=O)(=O)N=C1CCCCCN12)c1c(N)n(CC(C)C)c(=O)[nH]c1=O	-	-	-	0	-
CCOC(=O)N1CCN(C(=O)COC(=O)Cc2ccc(Cl)cc2)CC1	0	0	0	0	0
C=CCn1c(=O)c2ccccc2n2c(SCC(=O)/C(C#N)=C(\C)N)nnc12	0	0	0	65!	0
Cc1oc2c(c1C(=O)c1ccc(Cl)cc1)C(=O)C(=O)c1ccccc1-2	-	-	-	63	-
CS/C(=N\S(=O)(=O)c1cccs1)Nc1ccc(Br)cc1F	0	0	0	59!	0
CCCCC(=O)N/N=C/c1ccc(Sc2cccc3cccnc23)o1	0	0	0	49	0
COc1ccc(-c2cc(C(=O)Nc3c(F)cc(F)cc3Br)no2)cc1	0	0	0	0	0
CC1CCC/C(=C\c2ccc(O)cc2)C1=O (stereo not given)	0	0	0	0	0
Cc1cccc(N2C(=O)C=CC2=O)c1	-	117	-	0	-
COC(=O)C1=C(CCc2ccccc2)NC(=O)NC1c1ccc(Br)cc1 (stereo not given)	0	0	0	0	0
CCCCCCC[C@@H](C/C=C/CCC(=O)N(C)C/C(=C/Cl)C/C(=C\C(=O)N1CC(OC)=CC1=O)OC)OC	0	0	0	93	0
COc1ccc(N2C(=O)CSC23C(=O)N2c4c(cccc43)C(C)=CC2(C)C)cc1 (stereo not given)	0	0	0	0	0
Cc1cc(C)c(C)c(OCCN2CCOCC2)c1	0	0	0	0	0
Cc1ccccc1Nc1nc(NCc2ccco2)c2ccccc2n1	0	-	0	0	0
COc1ccc(N2CCN(CC(=O)c3ccccc3)CC2)cc1	0	0	0	0	0
SMILES	TIM10 inh	PfHsp90 yeast 2	tim23-1 inh	B2AR ag	tim10-1 inh
CCCn1c(N)c(C(=O)CSc2nnc(-c3cccs3)n2C2CC2)c(=O)[nH]c1=O	0	0	0	0	0
O=C(CSc1ccc(Br)cc1)Nc1ccccc1N1CCOCC1	0	0	0	0	0
O=C(/C=C\c1ccccc1[N+](=O)[O-])Nc1ccccc1	0	0	0	0	0
O=C1C(Cl)=C(N2CCN(c3ccccc3[N+](=O)[O-])CC2)C(=O)c2ccccc21	-	0	-	81	-
Cc1ccc(C(=O)C(c2ccccc2)N2Cc3ccccc3C2=N)cc1 (stereo not given)	0	0	0	81	0
CN(CC(=O)Nc1ccccc1Br)C(=O)CNC(=O)Cc1cccc2ccccc12	0	0	0	0	0
O=C1C=CC(O)(c2cc(=O)c3c(O)cc(O)cc3o2)C=C1	0	0	0	45	0
Cc1ccc(OCC(=O)NNC(=S)NC(=O)C(C)(C)C)c(Br)c1	0	105	0	0	0
COc1cc(N2C(=O)C=CC2=O)c(OC)cc1Cl	0	109	0	0	0
Cc1ccc(OCC(=O)NNC(=S)NC(=O)C2CC2)c(C)c1	0	104	0	0	0
CC1CC(C)(C)NC(=S)N1CCCC(=O)Nc1ccc(Cl)cc1 (stereo not given)	0	0	0	0	0
N#C/C(=C\c1ccc(O)c(Br)c1)C(=O)N1CCCCC1	0	0	0	0	0
O=C1/C(=C\c2ccc(Cl)cc2)CCC1CNc1ccc(Cl)cc1 (stereo not given)	-	147	-	0	-
CN(C)S(=O)(=O)c1ccc(-c2csc(N/N=C/c3ccc(O)cc3)n2)cc1	0	0	0	47	0
CCCn1c(SC(C)C(=O)NC2CCCC2)n[nH]c1=O (stereo not given)	0	-	0	0	0
CN(C)CC1CC/C(=C\c2ccc(O)cc2)C1=O (stereo not given)	-	145	-	0	-
O=C1C=CC(=O)N1c1ccc(Nc2ccccc2)cc1	-	126	-	0	-
CCN(CC(=O)Nc1c(F)cccc1F)C(=O)/C=C/c1ccc(Br)s1	0	-	0	0	0
Cc1ccc(S(=O)(=O)N2CCC[C@H]2C(=O)NC2CCCCC2)cc1	-	0	-	0	-
COC(=O)C1=C(O)/C(=C\c2ccc(CNC(=O)C(=O)Nc3ccc(C)c(C)c3)o2)N=C1C	0	0	0	70	0
CCCCC1C(=O)N(c2ccccc2)N(c2ccc(O)cc2)C1=O (stereo not given)	0	0	0	61	0
O=C1/C(=C/c2cccs2)SC(=S)N1c1ccccc1	0	0	0	0	0
O=C(CSc1nnc(SCC(=O)c2ccco2)s1)c1ccco1	0	0	0	0	0
COc1ccc(C)cc1Nc1n[n+](-c2ccccc2)c(-c2ccc(N(C)C)cc2)s1	0	0	0	0	0
CCc1ccc(C(C)(O)C(CN2CCOCC2)c2ccccc2)cc1 (stereo not given)	0	0	0	0	0
SMILES	TIM10 inh	PfHsp90 yeast 2	tim23-1 inh	B2AR ag	tim10-1 inh
COc1ccc(NC(=S)Nc2ccc3snnc3c2)cc1	0	109	0	0	0
O=[N+]([O-])c1ccc2c(c1)-c1ccccc1C2=NO	-	105	-	0	-
COc1cc2cnc(-c3ccccc3)c(C(=O)c3ccc(F)cc3)c2cc1OC	0	85	0	0	0
COc1ccc(/C=C2/CCC(CN3CCOCC3)C2=O)cc1 (stereo not given)	-	146	-	0	-
COCC(C)NC(=O)c1nn(Cc2ccccc2)c(=O)c2ccccc12 (stereo not given)	0	0	0	0	0
CCOC(=O)C1=C(O)/C(=C/c2ccc(CNC(=O)C(=O)Nc3ccc(C)cc3)o2)N=C1C	0	0	0	75	0
CC1CN(C2CCCCC2)C(=O)NC1=O (stereo not given)	-	-	-	0	-
COC(=O)C1=C(O)/C(=C\c2ccc(CNC(=O)C(=O)Nc3ccc(C)cc3)o2)N=C1C	0	-	0	56	0
S=C1Cc2ccccc2N1	-	107	-	0	-
O=[N+]([O-])c1ccc(O)c(/C=N/Nc2ccccn2)c1	-	111	-	0	-
